In PubChem BioAssay (NCATS):
Records with an inconclusive call do not appear. Calls of active or inactive are those of the source. The call rests on the fitted dose curve; in most records, active means well fitted cell-killing curve with a large enough effect; inconclusive means small, poorly fitted or top-dose-only effect, or effect the other way; inactive means flat fitted curve, though single readings scatter.

Legend:
Assay in all cases: Primary qHTS to identify gynecologic anti-cancer compounds using libraries of approved drugs and bioactive compounds (AID 1345084); further: nearly all actives have a fitted effect of over 55% in size
Es-2 = conditions: Gynecologic cancer cell panel viability, ATPlite luminescence, 48 h; series mostly up to 57.5 µM
Outline: (§1)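 Cytotoxicity screen measuring ATP content by luciferase luminescence. Each compound is applied at five concentrations for 48 h at 37 C with 5% CO2.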

HeLa = conditions: Gynecologic cancer cell panel viability, ATPlite luminescence, 48 h; series mostly up to 57.5 µM
Outline: as §1

Hek293T = conditions: Gynecologic cancer cell panel viability, ATPlite luminescence, 48 h, control line for the selectivity index; series mostly up to 57.5 µM
Outline: as §1

JEG-3 = conditions: Gynecologic cancer cell panel viability, ATPlite luminescence, 48 h; series mostly up to 57.5 µM
Outline: as §1

OV90 = conditions: Gynecologic cancer cell panel viability, ATPlite luminescence, 48 h; series mostly up to 57.5 µM
Outline: as §1

PA-1 = conditions: Gynecologic cancer cell panel viability, ATPlite luminescence, 48 h; series mostly up to 57.5 µM
Outline: as §1

SKOV3 = conditions: Gynecologic cancer cell panel viability, ATPlite luminescence, 48 h; series mostly up to 57.5 µM
Outline: as §1

Tov-21-G = conditions: Gynecologic cancer cell panel viability, ATPlite luminescence, 48 h; series mostly up to 57.5 µM
Outline: as §1

Tov112D = conditions: Gynecologic cancer cell panel viability, ATPlite luminescence, 48 h; series mostly up to 57.5 µM
Outline: as §1
On the % scale 0 is the no-effect control and ±100 the full control effect.

CCCC(N[C@@H](C)C(=O)N1[C@H](C(=O)O)C[C@@H]2CCCC[C@@H]21)C(=O)OCC (stereo partly specified)
inactive: Potency (Es-2) | Potency (HeLa) | Potency (Hek293T) | Potency (JEG-3) | Potency (OV90) | Potency (PA-1) | Potency (SKOV3) | Potency (Tov-21-G) | Potency (Tov112D)

O=C(CCO[C@@H]1O[C@H](CO)[C@@H](O)[C@H](O)[C@H]1O)c1ccc(O)cc1
inactive: Potency (Es-2) | Potency (HeLa) | Potency (Hek293T) | Potency (JEG-3) | Potency (OV90) | Potency (PA-1) | Potency (SKOV3) | Potency (Tov-21-G) | Potency (Tov112D)

O=C(O)[C@H]1CCCC[C@H]1C(=O)N1CCc2ccccc2[C@H]1CN1C(=O)c2ccccc2C1=O
inactive: Potency (Es-2) | Potency (HeLa) | Potency (Hek293T) | Potency (JEG-3) | Potency (OV90) | Potency (PA-1) | Potency (SKOV3) | Potency (Tov-21-G) | Potency (Tov112D)

O=C(CCCCc1ccc2ccccc2c1)C(F)(F)F
inactive: Potency (Es-2) | Potency (HeLa) | Potency (Hek293T) | Potency (JEG-3) | Potency (OV90) | Potency (PA-1) | Potency (SKOV3) | Potency (Tov-21-G) | Potency (Tov112D)

C[C@@H]1O[C@@H](O[C@H]2[C@H](O)[C@@H](C(=O)O)O[C@@H](O[C@H]3CC[C@@]4(C)C(CC[C@]5(C)C4CC=C4C6CC(C)(C)CC[C@]6(C(=O)O)CC[C@]45C)C3(C)C)[C@@H]2O[C@@H]2O[C@H](CO)[C@@H](O)[C@H](O)[C@H]2O)[C@H](O)[C@H](O)[C@H]1O (stereo partly specified)
inactive: activity change, negative = cytotoxicity (Es-2) 0.67% [at 11.6 µM] | activity change, negative = cytotoxicity (HeLa) 6.77% [at 11.6 µM] | activity change, negative = cytotoxicity (Hek293T) -9.05% [at 11.6 µM] | activity change, negative = cytotoxicity (JEG-3) -1.5% [at 11.6 µM] | activity change, negative = cytotoxicity (OV90) -2.55% [at 11.6 µM] | activity change, negative = cytotoxicity (PA-1) -11.5% [at 11.6 µM] | activity change, negative = cytotoxicity (SKOV3) -1.84% [at 11.6 µM] | activity change, negative = cytotoxicity (Tov-21-G) 0.088% [at 11.6 µM] | activity change, negative = cytotoxicity (Tov112D) 0.16% [at 11.6 µM]

CO[C@H]1C=C2C(CC[C@H](O[C@@H]3O[C@H](CO)[C@@H](O)[C@@H](O)[C@H]3O)C2(C)C)[C@]2(C)CC[C@]3(C)C([C@H](C)C(O)C(C=C(C)C)O[C@@H]4O[C@H](CO)[C@@H](O)[C@@H](O)[C@H]4O)CC[C@@]3(C)C12 (stereo partly specified)
inactive: activity change, negative = cytotoxicity (Es-2) 2.74% [at 11.6 µM] | activity change, negative = cytotoxicity (HeLa) 0.609% [at 11.6 µM] | activity change, negative = cytotoxicity (Hek293T) 12.3% [at 11.6 µM] | activity change, negative = cytotoxicity (JEG-3) -6.82% [at 11.6 µM] | activity change, negative = cytotoxicity (OV90) 5.72% [at 11.6 µM] | activity change, negative = cytotoxicity (PA-1) -0.818% [at 11.6 µM] | activity change, negative = cytotoxicity (SKOV3) -12.6% [at 11.6 µM] | activity change, negative = cytotoxicity (Tov-21-G) 4% [at 11.6 µM] | activity change, negative = cytotoxicity (Tov112D) 2.11% [at 11.6 µM]

CO[C@@H]1CC[C@H](OC[C@]2(COC(=O)c3ccc(C)[nH]3)[C@H](OC(C)=O)CC[C@@]3(C)[C@@H]4CC=C(C)[C@@H](C5=C(O)C(=O)OC5O)[C@]4(C)CC[C@@H]32)O[C@H]1C (stereo partly specified)
inactive: Potency (Es-2) | Potency (HeLa) | Potency (Hek293T) | Potency (JEG-3) | Potency (OV90) | Potency (PA-1) | Potency (SKOV3) | Potency (Tov-21-G) | Potency (Tov112D)

CC(C)(O)C1CCC2(C)C3C(O)C4C(C13)C42CO (stereo unspecified)
inactive: Potency (Es-2) | Potency (HeLa) | Potency (Hek293T) | Potency (JEG-3) | Potency (OV90) | Potency (PA-1) | Potency (SKOV3) | Potency (Tov-21-G) | Potency (Tov112D)

CN1CC[C@@H](NC(=O)Nc2ccc(C#N)cc2)C[C@@H]1c1nc2ccccc2[nH]1
inactive: Potency (Es-2) | Potency (HeLa) | Potency (Hek293T) | Potency (JEG-3) | Potency (OV90) | Potency (PA-1) | Potency (SKOV3) | Potency (Tov-21-G) | Potency (Tov112D)

CC(C)(C)NCc1cc(Nc2ccnc3cc(Cl)ccc23)c2c(c1O)CCCC2
inactive: activity change, negative = cytotoxicity (Es-2) 6.55% [at 0.462 µM] | activity change, negative = cytotoxicity (HeLa) 9.09% [at 0.462 µM] | activity change, negative = cytotoxicity (Hek293T) -0.834% [at 0.462 µM] | activity change, negative = cytotoxicity (JEG-3) 2.67% [at 0.462 µM] | activity change, negative = cytotoxicity (OV90) 12.6% [at 0.462 µM] | activity change, negative = cytotoxicity (PA-1) 0.938% [at 0.462 µM] | activity change, negative = cytotoxicity (SKOV3) 4.41% [at 0.462 µM] | activity change, negative = cytotoxicity (Tov-21-G) 8.34% [at 0.462 µM] | activity change, negative = cytotoxicity (Tov112D) 20.2% [at 0.462 µM]

CNC(=O)COC(=O)NCCC1CCN(c2cccc(C)n2)CC1
inactive: Potency (Es-2) | Potency (HeLa) | Potency (Hek293T) | Potency (JEG-3) | Potency (OV90) | Potency (PA-1) | Potency (SKOV3) | Potency (Tov-21-G) | Potency (Tov112D)

CC(CCC1C(C(=O)O)=CC(=O)CC1(C)C)O[C@@H]1O[C@H](CO)[C@@H](O)[C@H](O)[C@H]1O (stereo partly specified)
inactive: Potency (Es-2) | Potency (HeLa) | Potency (Hek293T) | Potency (JEG-3) | Potency (OV90) | Potency (PA-1) | Potency (SKOV3) | Potency (Tov-21-G) | Potency (Tov112D)

COc1cc(C[C@H]2COC(=O)[C@@H]2Cc2ccc(O)c(OC)c2)ccc1O
inactive: Potency (Es-2) | Potency (HeLa) | Potency (Hek293T) | Potency (JEG-3) | Potency (OV90) | Potency (PA-1) | Potency (SKOV3) | Potency (Tov-21-G) | Potency (Tov112D)

C=C[C@H]1[C@H](O[C@@H]2O[C@H](CO[C@@H]3OC[C@](O)(CO)[C@H]3O)[C@@H](O)[C@H](O)[C@H]2O)OC=C2C(=O)OCC[C@H]21
inactive: Potency (Es-2) | Potency (HeLa) | Potency (Hek293T) | Potency (JEG-3) | Potency (OV90) | Potency (PA-1) | Potency (SKOV3) | Potency (Tov-21-G) | Potency (Tov112D)
